According to PubChem BioAssay (NCI):
About 83,000 compounds went through this panel and 20% of them were active in at least one assay; those are over-represented in the sample as a whole.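 Results are percent growth after 48 hours of single-concentration exposure. 100 means growth as in untreated cells, lower positive values show inhibition; negative values down to -100 show cell death.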 Values without a mark were called inactive. The source made the active and inactive calls. Rule for the calls: active = growth percent below 10; inactive = the rest.

System: A498 renal
Experiment: NCI-60 one-dose screen, 48 h (100 = growth as untreated, 0 = no growth, -100 = all killed)
Conditions: 10 µM unless noted

SMILES | growth
CC1(C)[C@@H](O[C@@H]2OC[C@@H](O[C@@H]3O[C@H](CO)[C@@H](O)[C@H](O)[C@H]3O[C@@H]3OC[C@@H](O)[C@H](O)[C@H]3O)[C@H](O)[C@H]2O[C@@H]2O[C@H](CO)[C@@H](O)[C@H](O)[C@H]2O)CC[C@]2(C)[C@H]3CC[C@]45OC[C@@]6(CC[C@](C)(C=O)C[C@H]64)[C@H](O)C[C@@]5(C)[C@]3(C)CC[C@@H]12 | -89.9% (active)
O=C(CCl)NNc1nccc(Nc2ccc(S(=O)(=O)Nc3ccncc3)cc2)n1 | 80.8%
CS(=O)(=O)Nc1cc(-c2ccc3ncc(C#N)c(Nc4ccc(F)c(Cl)c4)c3c2)cnc1Cl | -83.6% (active)
Cc1[nH]c(C2CC(c3ccc(C(F)(F)F)c(F)c3)=NN2c2ccccc2)c(C)c1C(=O)NCC(F)(F)F (stereo not given) | 48.2%
O=P(O)(O)OCC1OC(n2cnc3c(NCc4ccco4)ncnc32)C(O)C1O (stereo not given) | 7.68% (active)
C=CN(C(=O)N1CCN(c2cc3c(cc2F)c(=O)c(C(=O)O)cn3C2CC2)CC1)c1nc(-c2ccc(OC)cc2)cs1 | 8.44% (active)
CC(=O)Oc1ccc(OC(C)=O)c2ccccc12 | 118%
O=C1c2ccccc2C(=O)c2c1cc1c(c2[N+](=O)[O-])OCO1 | -44.9% (active)
Cc1cccc2c1C[C@@]1(C2=O)C(c2ccc(C(C)(C)C)cc2)=NOS1=O (stereo not given in full) | 77.1%
COc1cccc(Nc2ncnc3cc(NC(=O)CCl)ccc23)c1 | -5.63% (active)
NC(N)=NS(=O)(=O)c1ccc(NC2=C(I)C(=O)c3ncccc3C2=O)cc1 | 97.2%
Cc1c(CN)cc(-c2ccc(Cl)cc2)n1-c1ccccc1 | -7.73% (active)
O=C1Nc2ccccc2C1(c1c[nH]c2ccccc12)c1c[nH]c2ccccc12 | 49.3%
CCn1c(-c2cc3c([nH]c4ccccc43)c(-c3cccc(O)c3)n2)n[nH]c1=S | 35%
CCN(CC)c1ccc(/C=N/NC(=O)Cc2ccc(Nc3ccnc(C(F)(F)F)c3)cc2)c(O)c1 | 22%
COc1ccc2c(c1)c(-c1nc(-c3c[nH]c4ncccc34)cs1)cn2CCCN1CCOCC1 | 27.8%
CNC(C)[C@H]1CCC2C3CC=C4C(=O)[C@@H](NC(=O)C=C(C)C)CC[C@]4(C)C3CC[C@@]21C (stereo not given in full) | 56%
CN(Cc1ccccc1)c1nc(Cl)c(C2CC(c3ccccc3)=NN2c2ccccc2)s1 (stereo not given) | 105%
N#CC1=C(N)Oc2ccc3ccccc3c2C1c1ccc([N+](=O)[O-])cc1 (stereo not given) | 84.8%
COc1ccc(C(=O)Cn2c(C(=O)c3ccc(OC)cc3)nc3ccccc32)cc1 | 34.2%

SMILES | growth
CC1C(/C=N/NC(N)=S)C(C#N)(C#N)C1(C#N)C#N (stereo not given) | 103%
O=C(Cc1ccc(/C=C/C(=O)c2ncc[nH]2)cc1)Nc1cc(C(F)(F)F)cc(C(F)(F)F)c1 | 94.3%
CCOC(=O)c1ccccc1-c1c2ccc(=[N+](C)C)cc-2oc2cc(N(C)C)ccc12 | 0.621% (active)
CCN1C(=O)N(CC)C2C1NN=c1s/c(=C\c3ccc(C(F)(F)F)cc3)c(=O)n12 (stereo not given) | 8.73% (active)
Cc1nn(-c2ccccc2)c(N)c1N=C1NC(=O)/C(=C/c2ccc(Br)cc2)S1 | 67%
O=C(c1c[nH]c2ccccc12)c1n[nH]c(=S)n1-c1cccc(Br)c1 | 118%
Cc1ccc(/C=C/C(=O)Nc2ncc(Cc3ccc(F)cc3)s2)o1 | 27.3%
O=C1/C(=C\c2cccc3nccnc23)SC(=S)N1CCc1ccc(O)cc1 | 105%
COc1cccc(/C=C/C(=O)c2cccc(Nc3nc(Nc4ccccc4)nc(Nc4ccccc4)n3)c2)c1 | 94.7%
C=C1C(=O)O[C@H]2[C@H]1CC/C(COC(=O)c1cc3cc(Cl)ccc3[nH]1)=C\CC[C@@]1(C)O[C@@H]21 | -11.9% (active)
COc1ccc(Cn2cc(C(=O)N=Nc3c(O)[nH]c4c(C)cccc34)nn2)cc1 | 101%
NC(=O)c1cnc(Nc2cccc(N)c2)nc1NCCCNC(=O)C1CCC1 | 90.4%
CC1=C2[C@@H](CC1)[C@]1(C)O[C@@](C3CCCCC3)(C[C@H]1OC(=O)CO)[C@H]2OC(=O)/C=C/c1ccccc1 | -89.9% (active)
O=C(Nc1cnc(Nc2ccc(N3CCOCC3)nc2)nc1Oc1ccc(C(F)(F)F)cc1)c1ccncc1 | 95.8%
Cc1c2cccnc2c(C)c2c1c1cc(CO)ccc1n2C | -81.1% (active)
CCN1CCN(CC(=O)Nc2ccc(-c3cn4c(n3)sc3cc(Oc5ccnc(C(=O)NC)c5)ccc34)cc2)CC1 | 81.8%
COc1cc(OC)c2sc(-c3ccc(-n4cncc4-c4cc(OC)c(OC)c(OC)c4)cc3)nc2c1 | 48.5%
Ic1ccccc1I | 106%
CCC1S/C(=N\N=C(\C)c2cc3cc(Cl)ccc3o2)N(c2ccccc2)C1=O (stereo not given) | 22.2%
CN(CCCNC(=O)CCOCCOCCOCCNC(=O)Cc1ccc2ccc3cccc4ccc1c2c34)CCCNc1cc(-c2ccc3ccccc3c2)nc2ccccc12 | -86.6% (active)
